{"source": "PubChem BioAssay AID1159580", "about": "(chemical genetic matrix, 2015)", "assay": "chemical genetic growth profiling, strain panel (AID 1159580);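 also: tested at 20 µM; growth read once vehicle control cultures reached saturation at 30 °C; 1 = growth at the plate median or of vehicle wells; lower values mean less growth of the strain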", "settings": "S. cerevisiae deletion strains, growth OD", "note": "Where “and” joins values, the source holds several entries; their conditions need not be identical. Identical values can stand only once. In all, about 5,500 compounds went through this assay and about 2,000 (36%) were called active. About 18% were inconclusive and are not listed. The list shows a part of the results. A number with no mark means an inactive call. Rule as the data show it: active = normalized growth mostly below about 0.91 (no sharp cut-off); inconclusive = no clear call, values can overlap the other calls; inactive = mostly above about 0.92."}
{"smiles": "c1ccc2[nH]c(-c3cscn3)nc2c1", "values": [{"measurement": "normalized growth", "setting": "locus YAL021C, strain ccr4, active compounds read low", "result": 0.964}, {"measurement": "normalized growth", "setting": "locus YAL026C, strain drs2, active compounds read low", "result": 0.956}, {"measurement": "normalized growth", "setting": "locus YAL030W, strain snc1, active compounds read low", "result": 1.01}, {"measurement": "normalized growth", "setting": "locus YBL061C, strain skt5, active compounds read low", "result": 1.01}, {"measurement": "normalized growth", "setting": "locus YBR009C, strain hhf1, active compounds read low", "result": 0.965}, {"measurement": "normalized growth", "setting": "locus YBR021W, strain FUR4, active compounds read low", "result": 0.946}, {"measurement": "normalized growth", "setting": "locus YBR023C, strain chs3, active compounds read low", "result": 0.993}, {"measurement": "normalized growth", "setting": "locus YBR171W, strain sec66, active compounds read low", "result": 1}, {"measurement": "normalized growth", "setting": "locus YBR229C, strain ROT2, active compounds read low", "result": 0.991}, {"measurement": "normalized growth", "setting": "locus YBR231C, strain swc5, active compounds read low", "result": 0.958}, {"measurement": "normalized growth", "setting": "locus YBR279W, strain paf1, active compounds read low", "result": 1.01}, {"measurement": "normalized growth", "setting": "locus YCL011C, strain gbp2, active compounds read low", "result": 0.982}, {"measurement": "normalized growth", "setting": "locus YCL016C, strain dcc1, active compounds read low", "result": 0.95}, {"measurement": "normalized growth", "setting": "locus YCL029C, strain bik1, active compounds read low", "result": 0.945}, {"measurement": "normalized growth", "setting": "locus YCL061C, strain MRC1, active compounds read low", "result": 0.991}, {"measurement": "normalized growth", "setting": "locus YCL069W, strain vba3, active compounds read low", "result": 0.996}, {"measurement": "normalized growth", "setting": "locus YCR088W, strain abp1, active compounds read low", "result": 1.01}, {"measurement": "normalized growth", "setting": "locus YDL005C, strain med2, active compounds read low", "result": 1.02}, {"measurement": "normalized growth", "setting": "locus YDL035C, strain GPR1, active compounds read low", "result": 0.996}, {"measurement": "normalized growth", "setting": "locus YDL040C, strain nat1, active compounds read low", "result": 1.01}, {"measurement": "normalized growth", "setting": "locus YDL074C, strain BRE1, active compounds read low", "result": 0.94}, {"measurement": "normalized growth", "setting": "locus YDL101C, strain DUN1, active compounds read low", "result": 1.01}, {"measurement": "normalized growth", "setting": "locus YDL134C, strain PPH21, active compounds read low", "result": 0.998}, {"measurement": "normalized growth", "setting": "locus YDL185W, strain tfp1, active compounds read low", "result": 1.01}, {"measurement": "normalized growth", "setting": "locus YDL192W, strain arf1, active compounds read low", "result": 1.01}, {"measurement": "normalized growth", "setting": "locus YDR069C, strain doa4, active compounds read low", "result": 0.988}, {"measurement": "normalized growth", "setting": "locus YDR101C, strain arx1, active compounds read low", "result": 0.945}, {"measurement": "normalized growth", "setting": "locus YDR137W, strain rgp1, active compounds read low", "result": 0.91}, {"measurement": "normalized growth", "setting": "locus YDR159W, strain sac3, active compounds read low", "result": 0.965}, {"measurement": "normalized growth", "setting": "locus YDR162C, strain NBP2, active compounds read low", "result": 1.01}, {"measurement": "normalized growth", "setting": "locus YDR195W, strain ref2", "result": "1.15 [resistant] (active)"}, {"measurement": "normalized growth", "setting": "locus YDR297W, strain sur2, active compounds read low", "result": 1.03}, {"measurement": "normalized growth", "setting": "locus YDR318W, strain mcm21, active compounds read low", "result": 0.998}, {"measurement": "normalized growth", "setting": "locus YDR334W, strain swr1, active compounds read low", "result": 0.998}, {"measurement": "normalized growth", "setting": "locus YDR335W, strain msn5, active compounds read low", "result": 1.02}, {"measurement": "normalized growth", "setting": "locus YDR388W, active compounds read low", "result": 1.01}, {"measurement": "normalized growth", "setting": "locus YDR392W, strain spt3, active compounds read low", "result": 0.867}, {"measurement": "normalized growth", "setting": "locus YDR502C, strain sam2, active compounds read low", "result": 0.971}, {"measurement": "normalized growth", "setting": "locus YEL003W, strain gim4, active compounds read low", "result": "0.132 (active)"}, {"measurement": "normalized growth", "setting": "locus YEL037C, strain rad23, active compounds read low", "result": 0.991}, {"measurement": "normalized growth", "setting": "locus YEL061C, strain CIN8 (second series), active compounds read low", "result": 1}, {"measurement": "normalized growth", "setting": "locus YEL061C, strain CIN8, active compounds read low", "result": 0.987}, {"measurement": "normalized growth", "setting": "locus YER015W, strain faa2, active compounds read low", "result": 0.997}, {"measurement": "normalized growth", "setting": "locus YER016W, strain bim1, active compounds read low", "result": 0.995}, {"measurement": "normalized growth", "setting": "locus YER110C, active compounds read low", "result": 1.02}, {"measurement": "normalized growth", "setting": "locus YER111C, strain swi4, active compounds read low", "result": 1.01}, {"measurement": "normalized growth", "setting": "locus YER155C, strain BEM2 (second series), active compounds read low", "result": "0.833 (active)"}, {"measurement": "normalized growth", "setting": "locus YER155C, strain BEM2, active compounds read low", "result": 0.991}, {"measurement": "normalized growth", "setting": "locus YER167W, strain BCK2, active compounds read low", "result": 0.997}, {"measurement": "normalized growth", "setting": "locus YFR010W, strain ubp6, active compounds read low", "result": 0.986}, {"measurement": "normalized growth", "setting": "locus YGL078C, strain dbp3, active compounds read low", "result": 1.01}, {"measurement": "normalized growth", "setting": "locus YGL086W, strain mad1, active compounds read low", "result": 0.959}, {"measurement": "normalized growth", "setting": "locus YGL167C, strain pmr1, active compounds read low", "result": 1.02}, {"measurement": "normalized growth", "setting": "locus YGL173C, strain kem1, active compounds read low", "result": 1.01}, {"measurement": "normalized growth", "setting": "locus YGL227W, strain vid30, active compounds read low", "result": 1.02}, {"measurement": "normalized growth", "setting": "locus YGL240W, strain doc1, active compounds read low", "result": 0.957}, {"measurement": "normalized growth", "setting": "locus YGL248W, strain PDE1, active compounds read low", "result": 0.992}, {"measurement": "normalized growth", "setting": "locus YGL253W, strain hxk2, active compounds read low", "result": 0.998}, {"measurement": "normalized growth", "setting": "locus YGR135W, strain pre9, active compounds read low", "result": 1.04}, {"measurement": "normalized growth", "setting": "locus YGR252W, strain gcn5, active compounds read low", "result": 0.962}, {"measurement": "normalized growth", "setting": "locus YHR013C, strain ard1, active compounds read low", "result": 0.922}, {"measurement": "normalized growth", "setting": "locus YHR027C, strain rpn1, active compounds read low", "result": 1.01}, {"measurement": "normalized growth", "setting": "locus YHR030C, strain SLT2, active compounds read low", "result": "0.992 and 0.96"}, {"measurement": "normalized growth", "setting": "locus YHR079C, strain IRE1 (second series), active compounds read low", "result": 1}, {"measurement": "normalized growth", "setting": "locus YHR079C, strain IRE1, active compounds read low", "result": 0.963}, {"measurement": "normalized growth", "setting": "locus YHR094C, strain hxt1, active compounds read low", "result": 1.01}, {"measurement": "normalized growth", "setting": "locus YHR129C, strain ARP1, active compounds read low", "result": 0.993}, {"measurement": "normalized growth", "setting": "locus YHR142W, strain chs7, active compounds read low", "result": 1}, {"measurement": "normalized growth", "setting": "locus YHR200W, strain rpn10, active compounds read low", "result": 1}, {"measurement": "normalized growth", "setting": "locus YIL066C, strain RNR3, active compounds read low", "result": 0.954}, {"measurement": "normalized growth", "setting": "locus YIL073C, strain SPO22, active compounds read low", "result": 1.06}, {"measurement": "normalized growth", "setting": "locus YIL125W, strain kgd1, active compounds read low", "result": 1}, {"measurement": "normalized growth", "setting": "locus YIR030C, strain dcg1, active compounds read low", "result": 0.994}, {"measurement": "normalized growth", "setting": "locus YJL092W, strain hpr5, active compounds read low", "result": 0.997}, {"measurement": "normalized growth", "setting": "locus YJL095W, strain BCK1 (second series), active compounds read low", "result": 1.02}, {"measurement": "normalized growth", "setting": "locus YJL095W, strain BCK1, active compounds read low", "result": "0.997 and 0.958"}, {"measurement": "normalized growth", "setting": "locus YJL115W, strain asf1, active compounds read low", "result": 1}, {"measurement": "normalized growth", "setting": "locus YJL129C, strain trk1, active compounds read low", "result": 1.02}, {"measurement": "normalized growth", "setting": "locus YJL134W, strain LCB3, active compounds read low", "result": 1}, {"measurement": "normalized growth", "setting": "locus YJL154C, strain vps35, active compounds read low", "result": 1.01}, {"measurement": "normalized growth", "setting": "locus YJL164C, strain tpk1, active compounds read low", "result": 0.966}, {"measurement": "normalized growth", "setting": "locus YJL166W, strain qcr8, active compounds read low", "result": 1}, {"measurement": "normalized growth", "setting": "locus YJL168C, strain set2, active compounds read low", "result": 1.01}, {"measurement": "normalized growth", "setting": "locus YJL187C, strain SWE1 (second series), active compounds read low", "result": 0.974}, {"measurement": "normalized growth", "setting": "locus YJR043C, strain POL32, active compounds read low", "result": 0.964}, {"measurement": "normalized growth", "setting": "locus YJR066W, strain TOR1, active compounds read low", "result": 0.917}, {"measurement": "normalized growth", "setting": "locus YJR075W, strain HOC1, active compounds read low", "result": 0.979}, {"measurement": "normalized growth", "setting": "locus YKL009W, strain mrt4, active compounds read low", "result": 1.02}]}
